From PubChem BioAssay (NCATS)

These molecules were tested against Catechol O-methyltransferase (Homo sapiens) (UniProt P21964) (assay: Confirmatory Screen for Target Class Profiling of Small Molecule Inhibitors of Methyltransferases (AID 1745852)). Details: MTase-Glo luminescence, SAH detection, recombinant enzyme; measured here: COMT max response; stronger effect = lower value.
Chain of Catechol O-methyltransferase (Homo sapiens) (P21964 whole entry, looked up): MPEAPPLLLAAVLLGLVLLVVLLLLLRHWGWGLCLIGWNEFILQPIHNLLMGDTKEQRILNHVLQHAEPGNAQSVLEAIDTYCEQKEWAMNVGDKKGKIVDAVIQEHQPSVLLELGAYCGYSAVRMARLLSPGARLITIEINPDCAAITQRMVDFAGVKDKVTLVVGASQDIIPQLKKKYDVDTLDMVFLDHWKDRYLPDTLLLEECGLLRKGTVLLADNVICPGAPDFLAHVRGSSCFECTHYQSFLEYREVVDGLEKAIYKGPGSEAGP
Molecule Cc1nn(C(=O)CCC(=O)N2CCC(Cc3nncn3CC3CC3)CC2)c2ccccc12 has an activity of 6.63%. CC1CCCCN1CCNC(=O)Cn1ccc2cc(S(=O)(=O)N3CCCCC3)ccc21 (stereo not given) gave an activity of 0.614%. With CC1CC(C)CN(S(=O)(=O)c2ccc3c(c2)oc(=O)n3CC(=O)Nc2ccc(Cl)cc2)C1 (stereo not given) the activity was -4.03%. CCCC1=Nc2cc(C(=O)NCCCN3CCCCC3CC)ccc2Sc2ccc(C)cc21 (stereo not given) showed an activity of -2.37%. Cc1ccc(NS(=O)(=O)c2ccc3c(c2)[C@H]2C=CC[C@H]2[C@@H](c2cccc(Cl)c2)N3)c(C)c1 was tested, and the activity was -11.2%. Molecule CC[C@H](C)NC(=O)c1sc(=S)n2c1[nH]c(=O)c1cc(Cl)ccc12 has an activity of -75.3%. With Cc1noc(C)c1-c1cc(-c2ccc(CN(C)C)cc2)cn2cncc12 the activity was -2.27%. In the case of CCN(CCc1nc2ccc(C)cc2[nH]1)C(=O)c1ccccc1C1CCNC1 (stereo not given), the activity is reported as 6.01%. Molecule O=S(=O)(c1ccc(Br)cc1)c1nnn2c1nc(NCCc1c[nH]c3ccccc13)c1ccccc12 has an activity of -1.9%. For Cc1ccc(CNC(=O)c2ccc3c(=O)[nH]c4c(C(=O)NC(C)C)sc(=S)n4c3c2)cc1, the activity was -30.2%. O=C(Nc1ccc2c(N3CCCCC3)ncnc2c1)c1ccccc1C(F)(F)F gave an activity of -15.7%. COc1ccc(-c2nc3ccncc3[nH]2)cc1 gave an activity of -92.6%. For COc1cccc(Nc2ccnc(-c3nnc(C)n3C3CCCCC3)c2)c1, the activity was 7.43%. With Cc1ccc([C@@H]2CN(c3cc(N4CCC(O)CC4)ncn3)C[C@H]2N(C)C)cc1 the activity was -2.09%. Molecule O=C(NCc1ccc(Cl)cc1)c1ccc2c(=O)[nH]c3c(C(=O)NC4CCCC4)sc(=S)n3c2c1 has an activity of -32.6%.
